# Source: PubChem BioAssay (NCATS)
# A number with no mark means an inactive call. Results filed as inconclusive are left out. Some of the results follow. Entries that show only a call come without a potency. The source made the active and inactive calls. Unless noted, the call rests on the fitted dose curve; in most records, active means well fitted curve in the direction sought with a large enough effect; inconclusive means small, poorly fitted or top-dose-only effect, or another doubt; inactive means no such curve, though single readings can be large; an effect the other way counts as inactive or inconclusive.
# Legend:
# [1] = target: Androgen receptor (Homo sapiens) (UniProt P10275); experiment: qHTS assay for small molecule agonists of androgen receptor signaling (AID 588515; active means well fitted curve in the direction sought with a large enough effect in the signal ratio, with a control signal flat; the % refers to the signal ratio); conditions: AR-UAS-bla HEK293, beta-lactamase ratio, agonist 16 h; active compounds read high
# Chain of Androgen receptor (Homo sapiens) (P10275 whole entry, looked up): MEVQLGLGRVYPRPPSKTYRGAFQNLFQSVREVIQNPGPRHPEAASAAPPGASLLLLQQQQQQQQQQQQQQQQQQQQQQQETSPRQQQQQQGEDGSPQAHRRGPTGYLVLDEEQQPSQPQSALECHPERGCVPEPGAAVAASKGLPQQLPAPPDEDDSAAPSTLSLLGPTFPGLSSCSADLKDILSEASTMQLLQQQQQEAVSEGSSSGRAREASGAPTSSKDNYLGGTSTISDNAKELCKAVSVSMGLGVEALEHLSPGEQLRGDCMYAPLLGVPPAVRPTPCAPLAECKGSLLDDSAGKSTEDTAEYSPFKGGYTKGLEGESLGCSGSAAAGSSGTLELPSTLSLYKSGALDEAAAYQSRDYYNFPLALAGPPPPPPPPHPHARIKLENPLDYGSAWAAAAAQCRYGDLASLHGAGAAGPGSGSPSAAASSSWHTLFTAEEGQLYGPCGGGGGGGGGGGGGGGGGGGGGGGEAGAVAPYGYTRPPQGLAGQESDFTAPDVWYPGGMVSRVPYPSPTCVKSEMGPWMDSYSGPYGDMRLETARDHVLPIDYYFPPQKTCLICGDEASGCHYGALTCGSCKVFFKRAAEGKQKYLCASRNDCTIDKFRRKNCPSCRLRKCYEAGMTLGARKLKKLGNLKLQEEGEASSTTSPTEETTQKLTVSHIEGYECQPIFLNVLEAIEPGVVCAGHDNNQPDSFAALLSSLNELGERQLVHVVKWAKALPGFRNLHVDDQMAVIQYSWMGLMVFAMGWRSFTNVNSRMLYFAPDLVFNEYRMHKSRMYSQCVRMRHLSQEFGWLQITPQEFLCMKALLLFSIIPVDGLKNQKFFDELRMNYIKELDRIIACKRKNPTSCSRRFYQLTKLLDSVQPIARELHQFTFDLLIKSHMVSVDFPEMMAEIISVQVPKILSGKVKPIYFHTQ
# Summary of the method: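 Stimulation of an AR-responsive β-lactamase reporter in GripTite HEK293 cells was measured after 16 h compound exposure at 37 °C, via CCF4 fluorescence after 2 h RT. EC50 from Hill fits, normalized to R1881 at 30 nM.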
# [2] = target: Peroxisome proliferator-activated receptor gamma (Homo sapiens) (UniProt P37231); experiment: qHTS assay for small molecule antagonists of peroxisome proliferator-activated receptor gamma signaling (AID 588537; active means well fitted inhibition curve with a large enough effect in the signal ratio, with a control signal flat, not every such curve was filed as active; the % refers to the signal ratio;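 further: reporter cells co-stimulated with 50 nM rosiglitazone agonist during compound treatment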); conditions: HEK293 PPARg-UAS-bla, beta-lactamase ratio, antagonist mode; series mostly up to 76.8 µM
# Chain of Peroxisome proliferator-activated receptor gamma (Homo sapiens) (P37231 whole entry, looked up): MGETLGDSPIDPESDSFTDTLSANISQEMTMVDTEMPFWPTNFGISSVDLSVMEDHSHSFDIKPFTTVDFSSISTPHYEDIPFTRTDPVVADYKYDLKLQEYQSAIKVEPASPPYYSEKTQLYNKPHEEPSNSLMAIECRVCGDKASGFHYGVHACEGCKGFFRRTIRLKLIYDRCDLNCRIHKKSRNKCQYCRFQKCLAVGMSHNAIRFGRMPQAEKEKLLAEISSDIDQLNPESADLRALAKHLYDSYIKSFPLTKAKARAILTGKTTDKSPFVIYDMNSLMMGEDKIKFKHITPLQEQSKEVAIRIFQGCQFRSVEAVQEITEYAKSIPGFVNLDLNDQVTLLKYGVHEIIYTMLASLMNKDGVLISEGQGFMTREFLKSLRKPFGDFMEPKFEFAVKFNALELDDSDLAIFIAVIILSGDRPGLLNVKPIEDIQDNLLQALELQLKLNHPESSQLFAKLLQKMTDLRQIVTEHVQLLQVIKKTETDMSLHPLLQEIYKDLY
# Summary of the method: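 Compounds are tested as concentration series for inhibition of rosiglitazone-driven (50 nM) reporter expression in GeneBLAzer PPAR-gamma-UAS-bla HEK293 cells. After 16 h at 37 C, CCF4 substrate is added for 2 h at room temperature and blue/green fluorescence is measured.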
# [3] = qHTS assay to identify small molecules that stimulate interleukin-8 (IL-8) secretion (AID 651758; active means well fitted activation curve with a large enough effect in the signal ratio; the % refers to the signal ratio; further: potency means the concentration at half of the fitted maximal effect); conditions: HTRF ratio (665/615); series mostly up to 92.2 µM
# Summary of the method: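 Quantitative HTS in THP-1 monocytic cells at 2000 cells per well, with 16 hrs compound incubation at 37 C. IL-8 in the medium was then quantified by HTRF immunoassay, read after 1-3 hrs at room temperature.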
# [4] = target: Cytochrome P450 3A4 (Homo sapiens) (UniProt P08684); experiment: qHTS Assay for Activators of Cytochrome P450 3A4 (AID 885); conditions: recombinant CYP3A4, Luciferin-PPXE luminescence, 60 min; series mostly up to 11.4 µM; further: nearly all actives have a fitted effect of over 65% in size; further: potency means the concentration at half of the fitted maximal effect
# Chain of Cytochrome P450 3A4 (Homo sapiens) (P08684 whole entry, looked up): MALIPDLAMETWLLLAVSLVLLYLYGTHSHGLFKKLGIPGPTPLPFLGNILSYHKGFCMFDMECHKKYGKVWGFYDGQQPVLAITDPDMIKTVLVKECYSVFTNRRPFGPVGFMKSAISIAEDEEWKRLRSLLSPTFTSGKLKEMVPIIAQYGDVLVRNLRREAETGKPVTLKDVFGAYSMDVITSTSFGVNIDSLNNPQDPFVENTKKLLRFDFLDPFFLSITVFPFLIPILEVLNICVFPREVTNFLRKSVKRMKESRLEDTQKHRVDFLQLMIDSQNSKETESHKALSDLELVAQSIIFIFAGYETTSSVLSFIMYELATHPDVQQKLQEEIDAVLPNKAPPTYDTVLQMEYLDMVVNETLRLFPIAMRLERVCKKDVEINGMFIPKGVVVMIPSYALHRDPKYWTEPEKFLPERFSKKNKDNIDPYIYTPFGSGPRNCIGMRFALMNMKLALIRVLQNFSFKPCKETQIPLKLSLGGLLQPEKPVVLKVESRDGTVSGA
# Summary of the method: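 Human CYP3A4 dealkylates Luciferin-PPXE to luciferin, which luciferase detection converts to light. Substrate was at its KM (25uM), buffer 200mM KPO4, reaction 60 min at RT.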
# [5] = target: Endonuclease 4 (Escherichia coli (strain K12)) (UniProt P0A6C1); experiment: Counterscreen for APE1 Inhibitors: qHTS Assay for Inhibitors of Endonuclease IV (AID 2565); conditions: E. coli Endo IV, fluorogenic AP-site DNA cleavage; series mostly up to 27.1 µM
# Summary of the method: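 Enzyme (2 nM) + compound, 15 min RT; add 50 nM TAMRA/BHQ-2 THF-site dsDNA; kinetic read ex525/em598, 3 reads/60 s; activity = read 3 − read 1. Buffer Tris pH 7.5, 50 mM NaCl, 2 mM MgCl2, DTT, Tween-20.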
# [6] = Counterscreen for APE1 Inhibitors: Fluorescent Dye Displacement Assay (AID 2564); conditions: DNA fluorescent dye displacement counterscreen, fluorescence; series mostly up to 28.5 µM;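 further: loss of thiazole orange fluorescence as the dye is displaced from duplex DNA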
# Summary of the method: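 Reaction mixture of 250 nM Thiazole Orange and 50 nM double-stranded abasic-site DNA was dispensed, compounds were pin-transferred, and fluorescence was read at endpoint (480 nm ex, 540 nm em). Reduced fluorescence indicated dye displacement by DNA binding.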
# [7] = target: DNA repair nuclease/redox regulator APEX1 (Homo sapiens) (UniProt P27695); experiment: qHTS FP-Based Assay for Inhibitors of the Human Apurinic/apyrimidinic Endonuclease 1 (APE1) (AID 2573); conditions: APE1 binding to TAMRA-labelled double-stranded DNA, fluorescence polarization displacement; series mostly up to 28.5 µM
# Chain of DNA repair nuclease/redox regulator APEX1 (Homo sapiens) (P27695 whole entry, looked up): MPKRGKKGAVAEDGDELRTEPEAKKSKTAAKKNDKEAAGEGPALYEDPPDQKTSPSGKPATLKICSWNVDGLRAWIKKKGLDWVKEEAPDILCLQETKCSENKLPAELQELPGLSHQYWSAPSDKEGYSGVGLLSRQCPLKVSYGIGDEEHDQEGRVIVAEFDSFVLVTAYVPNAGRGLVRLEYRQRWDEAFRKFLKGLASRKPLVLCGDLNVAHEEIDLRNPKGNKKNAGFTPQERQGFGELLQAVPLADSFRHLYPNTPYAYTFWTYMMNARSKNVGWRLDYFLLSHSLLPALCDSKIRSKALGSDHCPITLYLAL
# [8] = qHTS profiling for inhibitors of Plasmodium falciparum proliferation (AID 504749); further: nearly all actives have a fitted effect of over 60% in size; conditions: P. falciparum in erythrocytes, SYBR Green DNA, 72 h, at 28.7 µM (top of the series)
# Summary of the method: (§1)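 Quantitative HTS: compounds pinned into medium, infected erythrocytes added (0.3% parasitemia, 2.5% hematocrit), 72 h culture at 37 C under 5% CO2. Saponin/Triton lysis with SYBR Green I, overnight RT, then fluorescence read.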
# CP192 = experiment: as above; conditions: P. falciparum in erythrocytes, SYBR Green DNA, 72 h; series mostly up to 28.7 µM
# Summary of the method: as §1
# CP203 = experiment: as above; conditions: P. falciparum in erythrocytes, SYBR Green DNA, 72 h; series mostly up to 28.7 µM
# Summary of the method: as §1
# DFO2036 = experiment: as above; conditions: P. falciparum in erythrocytes, SYBR Green DNA, 72 h; series mostly up to 28.7 µM
# Summary of the method: as §1
# PC49 = experiment: as above; conditions: P. falciparum in erythrocytes, SYBR Green DNA, 72 h; series mostly up to 28.7 µM
# Summary of the method: as §1
smiles,measurement,setting,value
CCCCCCCCC1CO1 (centres undefined),activation,[1],13.4%
same,Potency,[2],inactive
Cc1ccccc1OCC1CO1 (centres undefined),Potency,[3],inactive
CCCCC(CC)COCCCN (centres undefined),Potency,[4],inactive
Nc1ccccc1O,Potency,[3],66.8 µM (active)
CC(=O)OCc1ccc2c(c1)OCO2,Potency,[3],inactive
Nc1cc([N+](=O)[O-])ccc1O,activation,[1],-20.1%
same,Potency,[2],inactive
Brc1cc(Oc2cc(Br)c(Br)c(Br)c2Br)c(Br)c(Br)c1Br,Potency,[2],inactive
CCCC(=O)OC(=O)CCC,Potency,[2],inactive
O=C(Cl)c1ccc([N+](=O)[O-])cc1,activation,[1],25.7%
same,Potency,[3],inactive
CN(C)c1ccc(Cc2ccc(N(C)C)cc2)cc1,Potency,[2],inactive
Cc1ccc(S(N)(=O)=O)cc1,Potency,[2],inactive
same,Potency,[3],inactive
CC(C)COC(=O)COc1cc(Cl)c(Cl)cc1Cl,Potency,[2],inactive
same,Potency,[3],inactive
O=CC(=O)c1ccccc1,Potency,[3],inactive
O=C(OCC1CO1)C1CCCCC1C(=O)OCC1CO1 (centres undefined),Potency,[3],66.8 µM (active)
Nc1ccc(-c2ccc(N)c(O)c2)cc1O,activation,[1],4.81%
c1ccc2ncccc2c1,Potency,[3],inactive
c1cc2c3c(c1)ccc1cccc(c13)C2,Potency,[4],inactive
same,Potency,[3],inactive
CCNC(=S)NCC,Potency,[4],inactive
same,Potency,[2],inactive
Cc1ccc2ccc3cccc4ccc1c2c34,Potency,[2],inactive
Oc1ccc(O)c2c(O)cccc12,Potency,[3],75 µM (active)
CC(C)S,Potency,[2],inactive
CC(=O)CC(=O)Nc1ccccc1,Potency,[2],inactive
same,Potency,[3],inactive
Cc1ccc(N)cc1[N+](=O)[O-],Potency,[2],inactive
Cc1cc2nc(N)sc2cc1C,Potency,[4],inactive
same,Potency,[2],inactive
C=Cc1cccc(C)c1,Potency,[2],inactive
same,Potency,[3],inactive
O=C(CN1CCN(S(=O)(=O)/C=C/c2ccccc2)CC1)NC(=O)NCc1ccco1,outcome,[5],inactive
c1ccc(CSCc2ccccc2)cc1,Potency,[2],inactive
C=CCn1c(=S)[nH]c2scc(-c3ccco3)c2c1=O,outcome,[6],inactive
same,outcome,[5],inactive
same,Potency,[7],inactive
Cc1c(N)cccc1Cl,Potency,[3],inactive
C=CC(=O)OCCCCCCOC(=O)C=C,Potency,[4],inactive
same,activation,[1],1.98%
same,Potency,[2],inactive
O=C(Cc1ccc(S(=O)(=O)N2CCOCC2)s1)NCCC(c1ccccc1)c1ccccc1,outcome,[5],inactive
OCC(CBr)(CBr)CBr,Potency,[2],inactive
CCCCC(CC)COP(=O)(OCC(CC)CCCC)OCC(CC)CCCC (centres undefined),Potency,[2],inactive
CC(C)(C)C(=O)C1C(=O)c2ccccc2C1=O,Potency,[3],inactive
C/C=C1/C(=O)C[C@H]2[C@@H]3CCC4=CC(=O)CC[C@]4(C)[C@H]3CC[C@]12C,Potency,[4],1 µM (active)
Cc1c(C(=O)O)c(O)cc2c1C(=O)c1c(O)c([C@H]3O[C@H](CO)[C@@H](O)[C@H](O)[C@H]3O)c(O)c(O)c1C2=O,Potency,[4],inactive
same,"activity, negative = inhibition",[8]; parasite line A,5.98%
same,"activity, negative = inhibition",[8]; parasite line B,13.4%
same,Potency,CP192,inactive
same,Potency,CP203,inactive
same,Potency,DFO2036,inactive
same,Potency,PC49,inactive
CCN(CC)c1ccc(N)cc1,Potency,[4],inactive
same,Potency,[3],37.6 µM (active)
Nc1ccc(N)c(Cl)c1,Potency,[4],inactive
S=C(NC1CCCCC1)NC1CCCCC1,Potency,[4],inactive
same,Potency,[2],inactive
Cc1cc(=O)oc2cc(O)cc(O)c12,Potency,[4],inactive
C=CC(C)(O)CCCC(C)CCCC(C)CCCC(C)C (centres undefined),Potency,[4],inactive
same,Potency,[2],inactive
